About 83,000 compounds went through this panel and 20% of them were active in at least one assay; those are over-represented in the sample as a whole.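 Plates (96-well) were seeded with cells, treated with compound at one concentration, and incubated for 48 hours before percent growth was determined.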 Activity calls are given as the source filed them. The calls were made as follows: active = growth percent below 10; inactive = the rest.
system: 786-0 renal; assay: NCI-60 one-dose screen, 48 h (100 = growth as untreated, 0 = no growth, -100 = all killed); conditions: 10 µM unless noted

Row | Structure (SMILES) | growth
1 | C=CCn1c(SCC(=O)Nc2ccc(C(=O)/C=C/c3ccc(OC)cc3)cc2)nnc1-c1ccccc1 | 73.3% (inactive)
2 | COc1cc2ncnc(Nc3ccc(F)c(Cl)c3)c2cc1OCC(=O)N1CCN(c2ccc(F)cc2)CC1 | 79% (inactive)
3 | Cc1ccc2nc(Cl)c(Cn3nnnc3SCc3ccccc3)cc2c1 | 95% (inactive)
4 | CN1CCN(CCOc2ccc(-c3cnc4c(-c5ccc(C(F)(F)F)cc5)cnn4c3)cc2)CC1 | -57.3% (active)
5 | C/C(C=O)=C\c1ccc2c(c1)OCO2 | 107% (inactive)
6 | Cc1ccc(O)c(NC(=O)c2ccc(CNc3ccnc(C(F)(F)F)c3)cc2)c1 | 48.8% (inactive)
7 | O=C1/C(=C/c2ccc(C(F)(F)F)cc2)COc2ccc(O)c(O)c21 | -78.6% (active)
8 | O=C(N/N=C/c1ccc(O)cc1O)c1ccc(Nc2ccnc(C(F)(F)F)c2)cc1 | 33.7% (inactive)
9 | O=c1[nH]c(-c2ccc(Cl)cc2)cn1-c1ccc(-n2cc(-c3ccc(Cl)cc3)[nH]c2=O)cc1 | 96.4% (inactive)
10 | CC1O[C@@H]2C[C@@](O)([C@H]1O)n1c3ccccc3c3c4c(c5c6ccccc6n2c5c31)C(=O)NC4=O (stereo not given in full) | 48.8% (inactive)
11 | COC1=CC(c2ccc[nH]2)=N/C1=C\c1[nH]c(C)c(CC(=O)OCc2ccccc2)c1C | -23.7% (active)
12 | NC(=O)c1ccc(NC(=O)c2oc3ccccc3c2-c2cnn(-c3ccccc3)c2)cc1 | -26.8% [50 µM] (active)
13 | CCOC(=O)N1CCN(S(=O)(=O)c2oc(-c3ccc(Cl)cc3)nc2C#N)CC1 | 92.7% (inactive)
14 | Cc1nn(-c2ccccc2)c(N2CCCCC2)c1/C=N/NC(=O)Cn1c(=O)sc2ccccc21 | 97.2% (inactive)
15 | CN(C)c1ccc(C(=NO)c2ccc(N(C)C)cc2)cc1 | 57.3% (inactive)
16 | Clc1ccc(-c2nc(-c3c[nH]c4ncccc34)cs2)cc1 | 34.6% [100 µM] (inactive)
17 | COc1ccc(C(c2cc(OC)c(OC)c(OC)c2)N2CCCC2)cc1 (stereo not given) | 93.4% (inactive)
18 | COc1cccc(C(=O)OCC(O)C(=O)NC23CC4CC(CC(C4)C2)C3)c1 (stereo not given) | 101% (inactive)
19 | C=CC(=O)N1CCN(c2ccc3cccc(NC(=O)c4cnc(C)cn4)c3n2)CC1 | 24.8% (inactive)
20 | CCOC(=O)c1c(C)c2c(n1C)CSc1cc(S(=O)(=O)c3ccccc3)c(=O)[nH]c1-2 | 31.4% [100 µM] (inactive)

Row | Structure (SMILES) | growth
21 | CCCCCCCCNc1cc2c3c(c1)CCCN3CCC2 | 42.7% (inactive)
22 | COc1ccc(OC)c(-c2cn3nc(-c4c[nH]c5ccc(Br)cc45)sc3n2)c1 | 49.3% (inactive)
23 | CS(=O)(=O)Nc1cc(-c2ccc3ncnc(Nc4ccc5c(cnn5Cc5cccnc5)c4)c3c2)cnc1Cl | 62.9% (inactive)
24 | C=CCN=C(N)SCCCCCCSC(N)=NCC=C | 92.2% (inactive)
25 | COc1cc(C2C3=C(COC3=O)N(CCO)c3cc4c(cc32)OCCO4)cc(OC)c1OC (stereo not given) | 1.83% (active)
26 | COc1ccc2[nH]cc(-c3nc(-c4cn(C)c5ccncc45)cs3)c2c1 | 79% (inactive)
27 | COc1cccc(NC(=O)c2cccc(C3CCc4c(cc(OC)c(OC)c4OC)O3)c2)c1 (stereo not given) | 86.6% (inactive)
28 | Cn1c(O)c(C(/C=C/c2ccccc2)=Nc2ccccc2N)c(=O)n(C)c1=O | 103% (inactive)
29 | CC1=C(C(=O)n2c3ccccc3c3ccccc32)C(c2cccc([N+](=O)[O-])c2)C(C(=O)n2c3ccccc3c3ccccc32)=C(C)N1 | 103% (inactive)
30 | O=C(O)c1cn(C2CC2)c2cc(N3CCN(C(=O)N/N=C/c4ccccc4)CC3)c(F)cc2c1=O | 93.6% (inactive)
31 | CC1(C)CCC(S(=O)(=O)c2ccc3c(c2)/C(=N\O)c2cc(S(=O)(=O)N4CCN(c5ccc(F)cc5O)CC4)ccc2-3)CC1 | -89.9% (active)
32 | Cc1ccc(C)n1/C=C/n1c(C)ccc1C | 107% (inactive)
33 | CCOC(=O)C(=Cc1cccc(C#N)c1)C(=O)OCC | 86.4% (inactive)
34 | COc1cc(-c2nc(NC(C)=O)sc2-c2ccnc(NCCNS(=O)(=O)c3ccccc3)n2)ccc1Cl | 34.7% (inactive)
35 | CCN1CCN(CC(=O)Nc2nc3ccc(NCc4ccc(Br)cc4)cc3s2)CC1 | 61.3% (inactive)
36 | C/C(=N\Nc1nc(C)cs1)c1cc2ccccc2o1 | 104% (inactive)
37 | COc1ccccc1-n1c(-c2cc(O)ccc2C)cn2c3c(=O)[nH]c(=O)n(C)c3nc12 | 52.8% (inactive)
38 | N#C/C(=C\c1ccc(Br)cc1)c1cc2ccccc2[nH]1 | 93.3% (inactive)
39 | COc1ccc(C2=C/C(=C\c3ccc(Cl)cc3)C(=O)N2/N=C/c2ccc(Cl)cc2)cc1 | 103% (inactive)
40 | CC(O)c1ncc(/C=C2\SC(=S)N(Cc3ccccc3)C2=O)s1 (stereo not given) | 87.3% (inactive)

system: COLO 205 colon; assay: as above; conditions: 10 µM unless noted

Row | Structure (SMILES) | growth
41 | C=CCn1c(SCC(=O)Nc2ccc(C(=O)/C=C/c3ccc(OC)cc3)cc2)nnc1-c1ccccc1 | 101% (inactive)
42 | COc1cc2ncnc(Nc3ccc(F)c(Cl)c3)c2cc1OCC(=O)N1CCN(c2ccc(F)cc2)CC1 | 101% (inactive)
43 | Cc1ccc2nc(Cl)c(Cn3nnnc3SCc3ccccc3)cc2c1 | 110% (inactive)
44 | CN1CCN(CCOc2ccc(-c3cnc4c(-c5ccc(C(F)(F)F)cc5)cnn4c3)cc2)CC1 | -55.7% (active)
45 | C/C(C=O)=C\c1ccc2c(c1)OCO2 | 118% (inactive)
46 | Cc1ccc(O)c(NC(=O)c2ccc(CNc3ccnc(C(F)(F)F)c3)cc2)c1 | 152% (inactive)
47 | O=C1/C(=C/c2ccc(C(F)(F)F)cc2)COc2ccc(O)c(O)c21 | 12.3% (inactive)
48 | O=C(N/N=C/c1ccc(O)cc1O)c1ccc(Nc2ccnc(C(F)(F)F)c2)cc1 | 9.64% (active)
49 | O=c1[nH]c(-c2ccc(Cl)cc2)cn1-c1ccc(-n2cc(-c3ccc(Cl)cc3)[nH]c2=O)cc1 | 111% (inactive)
50 | CC1O[C@@H]2C[C@@](O)([C@H]1O)n1c3ccccc3c3c4c(c5c6ccccc6n2c5c31)C(=O)NC4=O (stereo not given in full) | 11.2% (inactive)
51 | COC1=CC(c2ccc[nH]2)=N/C1=C\c1[nH]c(C)c(CC(=O)OCc2ccccc2)c1C | -4.75% (active)
52 | NC(=O)c1ccc(NC(=O)c2oc3ccccc3c2-c2cnn(-c3ccccc3)c2)cc1 | 19.9% [50 µM] (inactive)
53 | CCOC(=O)N1CCN(S(=O)(=O)c2oc(-c3ccc(Cl)cc3)nc2C#N)CC1 | 47% (inactive)
54 | Cc1nn(-c2ccccc2)c(N2CCCCC2)c1/C=N/NC(=O)Cn1c(=O)sc2ccccc21 | 88.2% (inactive)
55 | CN(C)c1ccc(C(=NO)c2ccc(N(C)C)cc2)cc1 | 42.8% (inactive)
56 | Clc1ccc(-c2nc(-c3c[nH]c4ncccc34)cs2)cc1 | 93.2% [100 µM] (inactive)
57 | COc1ccc(C(c2cc(OC)c(OC)c(OC)c2)N2CCCC2)cc1 (stereo not given) | 71.2% (inactive)
58 | COc1cccc(C(=O)OCC(O)C(=O)NC23CC4CC(CC(C4)C2)C3)c1 (stereo not given) | 111% (inactive)
59 | C=CC(=O)N1CCN(c2ccc3cccc(NC(=O)c4cnc(C)cn4)c3n2)CC1 | 59.3% (inactive)
60 | CCOC(=O)c1c(C)c2c(n1C)CSc1cc(S(=O)(=O)c3ccccc3)c(=O)[nH]c1-2 | -27.7% [100 µM] (active)

Row | Structure (SMILES) | growth
61 | CCCCCCCCNc1cc2c3c(c1)CCCN3CCC2 | 3.21% (active)
62 | COc1ccc(OC)c(-c2cn3nc(-c4c[nH]c5ccc(Br)cc45)sc3n2)c1 | 29.8% (inactive)
63 | CS(=O)(=O)Nc1cc(-c2ccc3ncnc(Nc4ccc5c(cnn5Cc5cccnc5)c4)c3c2)cnc1Cl | 68.3% (inactive)
64 | C=CCN=C(N)SCCCCCCSC(N)=NCC=C | 86.4% (inactive)
65 | COc1cc(C2C3=C(COC3=O)N(CCO)c3cc4c(cc32)OCCO4)cc(OC)c1OC (stereo not given) | -85.9% (active)
66 | COc1ccc2[nH]cc(-c3nc(-c4cn(C)c5ccncc45)cs3)c2c1 | 96.2% (inactive)
67 | COc1cccc(NC(=O)c2cccc(C3CCc4c(cc(OC)c(OC)c4OC)O3)c2)c1 (stereo not given) | 80.2% (inactive)
68 | Cn1c(O)c(C(/C=C/c2ccccc2)=Nc2ccccc2N)c(=O)n(C)c1=O | 95% (inactive)
69 | CC1=C(C(=O)n2c3ccccc3c3ccccc32)C(c2cccc([N+](=O)[O-])c2)C(C(=O)n2c3ccccc3c3ccccc32)=C(C)N1 | 108% (inactive)
70 | O=C(O)c1cn(C2CC2)c2cc(N3CCN(C(=O)N/N=C/c4ccccc4)CC3)c(F)cc2c1=O | 114% (inactive)
71 | CC1(C)CCC(S(=O)(=O)c2ccc3c(c2)/C(=N\O)c2cc(S(=O)(=O)N4CCN(c5ccc(F)cc5O)CC4)ccc2-3)CC1 | -88.8% (active)
72 | Cc1ccc(C)n1/C=C/n1c(C)ccc1C | 96.9% (inactive)
73 | CCOC(=O)C(=Cc1cccc(C#N)c1)C(=O)OCC | 47.1% (inactive)
74 | COc1cc(-c2nc(NC(C)=O)sc2-c2ccnc(NCCNS(=O)(=O)c3ccccc3)n2)ccc1Cl | 2.47% (active)
75 | CCN1CCN(CC(=O)Nc2nc3ccc(NCc4ccc(Br)cc4)cc3s2)CC1 | -48.9% (active)
76 | C/C(=N\Nc1nc(C)cs1)c1cc2ccccc2o1 | 110% (inactive)
77 | COc1ccccc1-n1c(-c2cc(O)ccc2C)cn2c3c(=O)[nH]c(=O)n(C)c3nc12 | 84.2% (inactive)
78 | N#C/C(=C\c1ccc(Br)cc1)c1cc2ccccc2[nH]1 | 105% (inactive)
79 | COc1ccc(C2=C/C(=C\c3ccc(Cl)cc3)C(=O)N2/N=C/c2ccc(Cl)cc2)cc1 | 96.9% (inactive)
80 | CC(O)c1ncc(/C=C2\SC(=S)N(Cc3ccccc3)C2=O)s1 (stereo not given) | 96.2% (inactive)

From PubChem BioAssay (NCI)
